Test results: PubChem BioAssay AID743398 (Broad Institute, 2014)
The whole screen tested about 300,000 compounds, of which about 3,600 (1.2%) were called active. The sample holds actives, similar compounds and a random draw of the others, so the mix is not that of the screen. Cut-off read from the data, not from the text of the source: active = activation above about 30% (passing the limit was not always enough); inconclusive = no clear call, values can overlap the other calls.

Assay: Wnt/beta-catenin pathway activators, primary screen, cell-based, plate reader, single point (AID 743398);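 note: 0% = neutral control wells and 100% = positive control wells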
Details: Wnt/beta-catenin reporter cell assay, activator, at 9.35 µM, hits give high values

Which activation does the source give for CC1(C(=O)NCc2ccc3c(c2)OCO3)CCN1C(=O)Cc1cccc2ccccc12 (stereo not given) here?
Its activation is 12.9% (inactive).

With Cc1cc(C)c[n+](-c2nc3ccccc3nc2[N-]S(=O)(=O)c2cccs2)c1 as the compound, how does the activation read?
Its activation is -2.64% (inactive).

With CN(C)C(=O)N1CCN(C(=O)[C@@H](Cc2ccccc2)NC(=O)[C@H]2O[C@@H](n3ccc(N)nc3=O)[C@H](O)[C@@H]2O)CC1 as the compound, how does the activation read?
Its activation is -0.987% (inactive).

Which activation does the source give for COc1ccc(N2c3ccccc3CN(Cc3ccccc3)[C@@H](C)[C@H]2Cc2ccc(-c3ccccc3)cc2)cc1 here?
Its activation is -4.27% (inactive).

With CN(Cc1ccccc1)C(=O)CSc1nc2ccccc2[nH]1 as the compound, how does the activation read?
The activation was 12.8% (inactive).

With COC(=O)[C@]12C[C@H](CC(=O)NCCCCc3ccccc3)C(=O)N(Cc3ccc4c(c3)OCO4)C1=C[C@H](C(C)(C)C)O[C@@H]2C as the compound, how does the activation read?
The activation was -8.78% (inactive).

For COC(=O)[C@]12CCCCC=C1N(Cc1cccc3ccccc13)C(=O)[C@H](CC(=O)N1CCOCC1)C2, which activation is on record?
The activation was 2.09% (inactive).

Which activation does the source give for CCN1CCN(C(c2cccnc2)c2cc(Cl)c3cccnc3c2O)CC1 (stereo not given) here?
The activation was 61.4% (active).

With CN1CCN(c2ccc3c(c2)OC[C@H](Cc2ccccc2)NS3(=O)=O)CC1 as the compound, how does the activation read?
The activation was -3.42% (inactive).

With Cc1cccc(C)c1NC(=O)COC(=O)c1c(C)nn(-c2ccccc2)c1C as the compound, how does the activation read?
The activation was 2.07% (inactive).

Which activation does the source give for CCOc1cc(/C=C2\C(=N)N3N=C(C)SC3=NC2=O)ccc1OCCOc1ccccc1 here?
Its activation is 0.097% (inactive).

For O=C(c1cc(-c2ccccc2O)on1)N1CCCC1, which activation is on record?
Its activation is 57.5% (active).

With COc1cccc(C(O)c2nc3ccccc3n2C)c1 (stereo not given) as the compound, how does the activation read?
Its activation is 47.8% (active).

Which activation does the source give for CCNC(=O)C1(C)CCCN1C(=O)c1ccc(N(C)C)cc1 (stereo not given) here?
Its activation is -4.12% (inactive).

With Cn1cccc1C(=O)NNC(=O)COc1ccc(Br)cc1 as the compound, how does the activation read?
Its activation is 3.43% (inactive).

Which activation does the source give for O=C(Nc1ccc(Cl)cc1)C1Cc2c(-c3ccc4c(c3)OCO4)ccnc2O1 (stereo not given) here?
Its activation is -2.4% (inactive).

Which activation does the source give for O=[N+]([O-])c1ccc(Sc2n[nH]c(-c3ccco3)n2)nc1 here?
Its activation is -0.107% (inactive).

With COC(=O)c1ccc(SCc2ccccc2)nc1 as the compound, how does the activation read?
Its activation is 51.6% (active).

With CN1C/C(=C/c2cccs2)C(=O)/C(=C\c2cccs2)C1 as the compound, how does the activation read?
Its activation is 5.88% (inactive).

Which activation does the source give for CCC(=O)Nc1ccc2nn(-c3ccc(F)cc3)nc2c1 here?
The activation was 51% (active).

Which activation does the source give for CCC(=O)N1Cc2cc(C(=O)NCc3cccc(F)c3)nc(-c3cccc(C4=CCCC4)c3)c2[C@H]1CCO here?
Its activation is -0.49% (inactive).

For CCCC(=O)N=c1sc2cccc(F)c2n1C, which activation is on record?
Its activation is 5.33% (inactive).

For COc1ccc(-c2nnc(-c3ccc4ccccc4c3)o2)cc1, which activation is on record?
Its activation is 3.21% (inactive).

For CCN(CC)CCN(C)C(c1ccnc2ccccc12)c1nnnn1-c1ccc2c(c1)OCCO2 (stereo not given), which activation is on record?
Its activation is -2.38% (inactive).

With CCCc1nc2c3ccccc3ccn2c1Cc1ccccc1C(F)(F)F as the compound, how does the activation read?
Its activation is -0.94% (inactive).
